Activity calls are given as the source filed them.
How the values were obtained:
[1] = optical density shifts of acrAB sulA E. coli – strain DRC41, OD650, 48 h, E. coli filamentation inducer project, primary screen (AID 1152); conditions: higher = more signal, called active from +8 up or from −8 down;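 also: E. coli MC1000 strain DRC41 lacking acrAB efflux pump and sulA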
[2] = probe aLefty1 binding on compound microarray – biochemical, small-molecule microarray, 635/667 nm fluorescence, primary screen (AID 1153); conditions: higher = more signal;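 also: score merges spot fluorescence with signal-to-noise ratio from the scanned slide images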
[3] = plasmodial surface anion channel blockers, osmotic lysis – cell-based, P. falciparum Indochina, OD700, 1 h, primary screen (AID 1154); conditions: P. falciparum Indochina infected RBC osmotic lysis, higher = more signal, called active from +8 up or from −8 down
[4] = plasmodial surface anion channel blockers, osmotic lysis – cell-based, P. falciparum Indochina, OD700, 2 h, primary screen (AID 1155);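 also: lysis reports solute entry through the parasite surface anion channel PSAC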; conditions: P. falciparum Indochina infected erythrocytes, higher = more signal, called active from +8 up or from −8 down
[5] = changes in parasitized red cell lysis, either direction – P. falciparum Indochina, OD700, 3 h, PSAC antagonist project, primary screen (AID 1156); conditions: P. falciparum-infected erythrocytes, osmotic lysis, higher = more signal, called active from +8 up or from −8 down
[6] = plasmodial surface anion channel blockers, osmotic lysis – cell-based, P. falciparum Indochina, OD700, 18 h, primary screen (AID 1157); conditions: P. falciparum Indochina infected erythrocytes, osmotic lysis OD700, 18 h; higher = more signal, called active from +8 up or from −8 down
[7] = S6 kinase pathway phospho-S6 level changes – cell-based, A549, cytoblot, luminescence, serum-stimulated, primary screen (AID 1158); conditions: 5 h, higher = more signal;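 also: serum-stimulated A549 lung adenocarcinoma cells; signal is phosphorylated S6 detected by cytoblot immunostaining with HRP secondary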
[8] = target: NADPH oxidase 2 (Homo sapiens) (UniProt P04839); experiment: compounds shifting NOX2 Amplex Red fluorescence – cell-based, HEK293-NOX2, PMA-stimulated, NOX inhibitor project, primary screen (AID 1159); conditions: 45 min, higher = more signal, called active from +8 up or from −8 down; also: test concentration not given here
[9] = target: NADPH oxidase 4 (Homo sapiens) (UniProt Q9NPH5); experiment: compounds shifting NOX4 Amplex Red fluorescence – cell-based, HEK293-NOX4, tetracycline-induced, NOX inhibitor project, primary screen (AID 1160); conditions: HEK293-NOX4, Amplex Red H2O2 fluorescence, 45 min; higher = more signal, called active from +8 up or from −8 down
[10] = target: NADPH oxidase 5 (Homo sapiens) (UniProt Q96PH1); experiment: compounds shifting NOX5 Amplex Red fluorescence – cell-based, HEK293-NOX5, NOX inhibitor project, primary screen (AID 1161); conditions: HEK293-NOX5, ionomycin, 45 min, higher = more signal
[11] = compound effects on lung adenocarcinoma cell viability – A549, calcein-AM fluorescence, 48 h, basal, profiling panel (AID 1162); conditions: higher = more signal; also: test concentration not given here
[12] = compound effects on differentiated 3T3-L1 adipocyte viability – cell-based, 3T3-L1 adipocytes, calcein-AM fluorescence, 48 h, basal, profiling panel (AID 1163); conditions: 3T3-L1 adipocytes viability, higher = more signal; also: test concentration not given here
[13] = compound effects on hepatocellular carcinoma cell viability – HepG2, calcein-AM fluorescence, 48 h, basal, profiling panel (AID 1164); conditions: higher = more signal; also: test concentration not given here
[14] = compound effects on multiple myeloma cell viability – MM1S, calcein-AM fluorescence, 48 h, basal, profiling panel (AID 1165); conditions: higher = more signal; also: test concentration not given here
[15] = calcein-AM signal in unstimulated myeloma cells – cell-based, calcein-AM fluorescence, 48 h, PK04 Diversity Set, profiling panel (AID 1166); conditions: RPMI8226 myeloma viability, higher = more signal;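 also: cells grown under basal conditions without added stimulus; test concentration not given here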
[16] = JC-1 mitochondrial signal, unstimulated HepG2 cells – cell-based, JC-1 fluorescence, 24 h, 100 nL compound, profiling panel (AID 1167); conditions: HepG2 mitochondrial potential, higher = more signal; also: test concentration not given here
[17] = JC-1 mitochondrial signal, unstimulated adipocytes – cell-based, JC-1 fluorescence, 3T3-L1 adipocytes, 24 h, 100 nL compound, profiling panel (AID 1168); conditions: JC-1 mitochondrial fluorescence, higher = more signal, called active from +8 up or from −8 down; also: test concentration not given here
[18] = JC-1 mitochondrial signal, unstimulated myeloma cells – cell-based, JC-1 fluorescence, RPMI8226, 24 h, 100 nL compound, profiling panel (AID 1169); conditions: JC-1 mitochondrial potential fluorescence, higher = more signal; also: test concentration not given here
[19] = JC-1 mitochondrial signal, unstimulated MM1S myeloma – cell-based, JC-1 fluorescence, 24 h, 100 nL compound, profiling panel (AID 1170); conditions: MM1S mitochondrial potential, higher = more signal; also: test concentration not given here
[20] = resazurin metabolic signal in A549 cells – cell-based, resazurin fluorescence, 24 h, PK04 Diversity Set, profiling panel (AID 1171); conditions: A549 viability, higher = more signal, called active from +8 up or from −8 down; also: test concentration not given here

Sequence of NADPH oxidase 4 (Homo sapiens) (Q9NPH5 whole entry, looked up): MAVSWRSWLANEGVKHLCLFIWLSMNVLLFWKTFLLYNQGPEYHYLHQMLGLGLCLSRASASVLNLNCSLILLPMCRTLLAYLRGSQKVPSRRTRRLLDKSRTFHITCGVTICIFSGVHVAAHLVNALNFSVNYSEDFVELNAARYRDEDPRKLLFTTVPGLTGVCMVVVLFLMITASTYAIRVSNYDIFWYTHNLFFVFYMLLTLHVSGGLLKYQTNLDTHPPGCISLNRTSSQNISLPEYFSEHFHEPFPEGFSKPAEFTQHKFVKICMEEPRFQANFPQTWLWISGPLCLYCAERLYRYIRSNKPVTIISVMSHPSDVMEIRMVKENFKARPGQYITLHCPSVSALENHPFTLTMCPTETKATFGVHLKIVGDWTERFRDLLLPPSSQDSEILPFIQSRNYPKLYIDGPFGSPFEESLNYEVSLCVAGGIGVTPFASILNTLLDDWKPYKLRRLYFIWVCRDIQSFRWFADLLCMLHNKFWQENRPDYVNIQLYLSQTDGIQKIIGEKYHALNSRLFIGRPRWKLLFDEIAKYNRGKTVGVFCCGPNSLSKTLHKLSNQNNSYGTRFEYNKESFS
Sequence of NADPH oxidase 2 (Homo sapiens) (P04839 whole entry, looked up): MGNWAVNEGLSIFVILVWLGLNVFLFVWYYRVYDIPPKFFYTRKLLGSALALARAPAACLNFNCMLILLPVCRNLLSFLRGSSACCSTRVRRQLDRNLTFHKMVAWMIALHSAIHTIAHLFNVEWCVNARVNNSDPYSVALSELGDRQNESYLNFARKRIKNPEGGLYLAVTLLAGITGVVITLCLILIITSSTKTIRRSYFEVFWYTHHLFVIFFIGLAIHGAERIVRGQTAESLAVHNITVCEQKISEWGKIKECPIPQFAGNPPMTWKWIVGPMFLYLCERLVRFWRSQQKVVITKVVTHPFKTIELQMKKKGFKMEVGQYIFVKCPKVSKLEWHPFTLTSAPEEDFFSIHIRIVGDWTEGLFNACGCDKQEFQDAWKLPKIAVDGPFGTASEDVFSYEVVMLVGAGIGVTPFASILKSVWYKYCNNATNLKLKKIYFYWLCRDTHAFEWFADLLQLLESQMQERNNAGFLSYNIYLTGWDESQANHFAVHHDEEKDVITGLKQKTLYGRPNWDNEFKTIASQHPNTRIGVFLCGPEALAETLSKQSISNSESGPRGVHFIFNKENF
Sequence of NADPH oxidase 5 (Homo sapiens) (Q96PH1 whole entry, looked up): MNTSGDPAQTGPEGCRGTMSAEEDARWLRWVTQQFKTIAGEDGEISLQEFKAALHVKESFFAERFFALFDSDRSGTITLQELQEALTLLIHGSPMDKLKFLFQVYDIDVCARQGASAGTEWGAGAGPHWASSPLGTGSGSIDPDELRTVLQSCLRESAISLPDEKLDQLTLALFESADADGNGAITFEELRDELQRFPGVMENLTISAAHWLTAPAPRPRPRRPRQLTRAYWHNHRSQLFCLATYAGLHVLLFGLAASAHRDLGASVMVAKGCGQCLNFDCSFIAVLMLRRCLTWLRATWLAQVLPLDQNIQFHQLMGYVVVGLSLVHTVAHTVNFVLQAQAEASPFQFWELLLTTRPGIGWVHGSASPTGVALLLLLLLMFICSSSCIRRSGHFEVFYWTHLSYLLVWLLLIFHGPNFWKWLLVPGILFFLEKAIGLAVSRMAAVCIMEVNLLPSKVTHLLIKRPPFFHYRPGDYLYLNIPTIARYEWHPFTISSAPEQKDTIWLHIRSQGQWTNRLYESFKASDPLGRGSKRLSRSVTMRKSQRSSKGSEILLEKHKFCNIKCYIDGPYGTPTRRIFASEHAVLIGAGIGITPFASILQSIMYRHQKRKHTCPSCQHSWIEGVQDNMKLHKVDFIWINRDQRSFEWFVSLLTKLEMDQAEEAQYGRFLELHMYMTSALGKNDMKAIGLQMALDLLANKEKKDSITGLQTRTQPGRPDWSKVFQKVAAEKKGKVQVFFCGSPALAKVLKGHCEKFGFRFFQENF

Structure (SMILES)	z-score [1]	composite z-score [2]	z-score [3]	z-score [4]	z-score [5]	z-score [6]	z-score [7]	z-score [8]	z-score [9]	z-score [10]	z-score [11]	z-score [12]	z-score [13]	z-score [14]	z-score [15]	z-score [16]	z-score [17]	z-score [18]	z-score [19]	z-score [20]
CCc1cc2c(nc1CC)CCN(CCC(C)=NOC[C@H]1O[C@H](c3ccccc3)C=C[C@@H]1Oc1ccc(OC)cc1)C2	-0.563 (inactive)	-0.0003	6.37 (inactive)	-0.735 (inactive)	2.37 (inactive)	-1.62 (inactive)	1.18	-1.83 (inactive)	-0.845 (inactive)	-2.68	-0.67	0.765	-0.106	-2.03	-2.35	5.61	-1.1 (inactive)	-0.0846	0.0581	0.364 (inactive)
COC(=O)CC=C[C@@H](C)[C@@H]1C=C[C@H](O)[C@@H](CO)O1	0.372 (inactive)	-0.472	0.0339 (inactive)	0.447 (inactive)	-0.27 (inactive)	-0.0707 (inactive)	0.338	0.418 (inactive)	-0.23 (inactive)	0.576	-0.864	-1.02	-0.008	0.667	-0.932	0.295	-0.875 (inactive)	-0.229	-0.433	-0.554 (inactive)
CO[C@@H]1COC(=O)[C@@H]2CCCN2C(=O)[C@@H](C)COC(=O)CC=C[C@H]1C	-0.481 (inactive)	0.0553	0.202 (inactive)	-0.116 (inactive)	0.601 (inactive)	0.0246 (inactive)	-0.641	-0.48 (inactive)	0.393 (inactive)	0.0919	-1.06	-0.11	-0.321	0.0099	-0.748	-0.2	-1.49 (inactive)	-0.0504	-0.684	0.948 (inactive)
C[C@H](ON=C1[C@H]2CCn3c(=O)n(-c4ccccc4)c(=O)n3[C@H]2[C@H](O)[C@@H]2O[C@H]12)c1cn([C@H](CO)Cc2ccccc2)nn1	0.699 (inactive)	0.0502	0.463 (inactive)	-0.426 (inactive)	-0.089 (inactive)	-0.0498 (inactive)	-0.52	-0.094 (inactive)	0.535 (inactive)	0.346	-0.142	-0.443	0.115	-0.403	-0.533	-0.633	-1 (inactive)	-0.243	0.155	-0.16 (inactive)
C[C@H]1CC[C@H]2C(=O)O[C@H](COc3ccc(C(C)(C)C)cc3)CN2[C@@H]1c1ccc(Br)cc1	-0.421 (inactive)	-0.412	0.683 (inactive)	0.237 (inactive)	-0.889 (inactive)	0.465 (inactive)	-0.338	0.215 (inactive)	0.644 (inactive)	0.974	0.354	0.356	0.573	0.0772	-2.09	-0.568	-0.372 (inactive)	-0.841	1.33	0.636 (inactive)
C[C@H]1Cc2c(COc3ccccc3)nc3c(c2CO1)CN(CCOc1ccccc1)CC3	0.49 (inactive)	0.2	3.74 (inactive)	0.484 (inactive)	1.68 (inactive)	0.908 (inactive)	0.44	0.539 (inactive)	0.191 (inactive)	-0.00428	1.05	0.175	0.93	-0.125	-0.517	2.33	0.678 (inactive)	-0.041	0.184	-0.0515 (inactive)
COC(=O)CC=C[C@@H](C)[C@@H](C=NOC[C@@H](O)[C@H]1O[C@@H]2OC(C)(C)O[C@@H]2[C@H]1O)NS(=O)(=O)c1ccc(C)cc1	0.463 (inactive)	0.165	-0.0598 (inactive)	0.0216 (inactive)	-0.268 (inactive)	0.0967 (inactive)	-0.979	0.214 (inactive)	0.171 (inactive)	0.829	-0.234	0.531	0.104	-1.57	-0.34	0.153	0.158 (inactive)	-0.15	-0.488	-0.854 (inactive)
CCOC(=O)NN=C1C[C@@H](O)[C@@H](O)[C@@H]2[C@@H]3C(=O)N(C(C)(C)C)C(=O)[C@@H]3CC[C@H]12	1.04 (inactive)	0.0701	0.521 (inactive)	0.16 (inactive)	0.786 (inactive)	0.18 (inactive)	0.698	-1.89 (inactive)	0.644 (inactive)	0.0282	0.338	-0.666	1.34	0.469	0.541	0.361	0.314 (inactive)	-0.252	-1.59	-0.974 (inactive)
CO[C@@H]1COC(=O)CC=C[C@@H](C)[C@H](OC)COC(=O)[C@@H](C)COC(=O)CC=C[C@H]1C	0.604 (inactive)	-0.145	-0.52 (inactive)	0.409 (inactive)	-0.28 (inactive)	0.377 (inactive)	-0.0303	-0.387 (inactive)	0.195 (inactive)	0.479	0.865	-0.159	1.48	0.397	-0.802	1.11	-0.661 (inactive)	0.338	0.253	0.134 (inactive)
O=C1C[C@@H](O)[C@@H](O)[C@@H]2[C@@H]3C(=O)N(Cc4ccccc4)C(=O)[C@@H]3CC[C@@H]12	-0.861 (inactive)	-0.0559	-0.0483 (inactive)	0.141 (inactive)	0.0313 (inactive)	-0.014 (inactive)	-0.224	1.04 (inactive)	0.286 (inactive)	-0.0644	0.249	-0.118	0.208	0.0158	-0.499	-0.229	0.377 (inactive)	0.139	0.431	1.11 (inactive)
CCOC(=O)[C@H](CC(C)C)NC(=O)CCC1CC(OC(=O)NCCc2ccc(F)cc2)CC2(CCCC(COC(=O)NCCC(C)C)O2)O1 (stereo not given in full)	-1.14 (inactive)	0.0451	6.28 (inactive)	0.267 (inactive)	0.0542 (inactive)	0.0517 (inactive)	-0.326	1.26 (inactive)	-1.27 (inactive)	-0.8	-0.646	0.174	0.0995	0.773	-0.479	-0.488	0.152 (inactive)	0.248	-0.00687	0.0692 (inactive)
CC(C)=CCCC(C)=CCON=C1C[C@@H](O)[C@@H](O)[C@@H]2[C@@H]3C(=O)N(C[C@@H]4CCCO4)C(=O)[C@@H]3CC[C@H]12	-0.249 (inactive)	-0.0501	2.57 (inactive)	0.847 (inactive)	0.193 (inactive)	0.55 (inactive)	0.659	0.0784 (inactive)	0.256 (inactive)	-2.11	-0.0285	-0.789	-0.758	0.253	-0.674	-0.915	-0.528 (inactive)	0.569	-0.789	0.691 (inactive)
Cc1cc2c(c(=O)o1)[C@@H](O)[C@H]1O[C@H]1C2=O	-1.63 (inactive)	-0.0547	0.381 (inactive)	0.716 (inactive)	0.634 (inactive)	0.348 (inactive)	0.0719	1.6 (inactive)	-0.899 (inactive)	-1.31	-0.223	0.374	0.123	0.65	-1.15	-0.352	-0.659 (inactive)	-0.141	0.0583	-0.588 (inactive)
CCOC(=O)[C@H](CC(C)C)NC(=O)CCC1CC(OC(=O)NCc2cccc3ccccc23)CC2(CCCC(COC(=O)NCCOC)O2)O1 (stereo not given in full)	1.24 (inactive)	-0.0559	-0.137 (inactive)	0.184 (inactive)	-0.283 (inactive)	-0.196 (inactive)	0.142	1.05 (inactive)	0.96 (inactive)	-0.464	2.3	0.217	0.442	-0.441	0.643	1.01	-0.356 (inactive)	-0.198	-0.834	0.781 (inactive)
COC(=O)[C@H](C)NC(=O)CCC1CC(OC(=O)NCc2ccc3c(c2)OCO3)CC2(CCCC(COC(=O)NCc3cccc(C(F)(F)F)c3)O2)O1 (stereo not given in full)	-0.39 (inactive)	-0.045	0.598 (inactive)	-0.529 (inactive)	0.262 (inactive)	-0.239 (inactive)	0.0036	1.5 (inactive)	0.971 (inactive)	1.15	-0.828	-0.0811	-1.55	-2.05	0.442	-1.44	-0.123 (inactive)	0.619	-0.213	0.0249 (inactive)
CC(CCN1CCc2nc(-c3ccccc3)c(-c3ccccc3)cc2C1)=NOC[C@@H](O)COCc1ccco1	1.17 (inactive)	-0.101	3.04 (inactive)	0.369 (inactive)	0.686 (inactive)	0.195 (inactive)	0.615	-0.636 (inactive)	-0.00269 (inactive)	-0.624	1.53	-0.0838	2.01	-0.293	0.465	1.65	-0.278 (inactive)	1.09	-0.174	-0.684 (inactive)
CCc1cc2c(nc1CC)CCN(CCC(C)=NO[C@@H](C)c1cn([C@H](CO)Cc3ccccc3)nn1)C2	0.0933 (inactive)	-0.0011	4.48 (inactive)	0.586 (inactive)	-0.0919 (inactive)	0.49 (inactive)	0.434	-1.4 (inactive)	0.033 (inactive)	0.858	0.669	0.367	1.8	0.73	0.18	2.44	0.254 (inactive)	-0.279	-0.525	0.0367 (inactive)
O=C1[C@H]2[C@H]3[C@H](O)[C@H](O)CC(=NOCc4ccccc4)[C@H]3CC[C@H]2C(=O)N1Cc1ccc2c(c1)OCO2	-1.06 (inactive)	-0.147	19.4 (active)	2.12 (inactive)	0.686 (inactive)	0.599 (inactive)	-0.702	0.414 (inactive)	-0.0657 (inactive)	-2.61	0.446	0.717	-1.25	0.424	-1.69	0.701	-0.802 (inactive)	0.0189	0.349	0.392 (inactive)

Reference: PubChem BioAssay
